Laboratory results: PubChem BioAssay AID651820 (National Center for Advancing Translational Sciences (NCATS), 2012)
Screen size: about 340,000 compounds; about 12,000 (3.5%) were called active. Not shown: some 18% with an inconclusive outcome. The sample holds actives, similar compounds and a random draw of the others, so the mix is not that of the screen. Unmarked numbers belong to inactive results. The call rests on the fitted dose curve; in most records, active means well fitted inhibition curve with a large enough effect; inconclusive means small, poorly fitted or top-dose-only effect, or another doubt; inactive means no such curve, though single readings can be large or run the other way.

Assay: qHTS Assay for Inhibitors of Hepatitis C Virus (HCV)
Details: Huh7.5.1 HCVcc-Cre infection, luciferase reporter, 44 h; series mostly up to 41.8 µM; activity change, negative = inhibition: at the top concentration
In short: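 HCVcc-Cre virus at an moi near 0.5 was added right after compound to cells cultured 4 h from seeding (1,000 cells/well). Luciferase activity was determined 44 h later, 15 min after substrate addition at RT.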
On the % scale 0 is the no-effect control and ±100 the full control effect; potency means the concentration at half of the fitted maximal effect.

Row | SMILES | activity change, negative = inhibition | Potency
1 | CCNC(=S)N(CCc1c(C)[nH]c2ccc(C)cc12)Cc1ccco1 | 1.39% [at 8.37 µM] | –
2 | COc1ccc(-n2nnnc2SCc2nc(N)nc(N3CCOCC3)n2)cc1 | -19.5% | –
3 | Cc1cc2oc(=O)cc(-c3ccccc3)c2c(C)c1-c1ccc(OC(F)(F)F)cc1 | -14.5% [at 8.37 µM] | –
4 | Cc1ccc(SCC(=O)c2cc(C)c(OC(=S)N(C)C)c(C)c2)cc1 | – | 11.2 µM (active)
5 | CC(NC(=O)c1ccccc1SCC(=O)N1CCCC1)c1ccccc1 (configuration not stated) | 22.8% | –
6 | COc1ccccc1NC(=O)COC(=O)COc1ccccc1F | 1.95% | –
7 | CCOc1ccccc1-c1cc(C(=O)N/N=C(\C)c2cccnc2)c2ccccc2n1 | -26.8% | –
8 | c1ccc2cc(CCCc3cc4ccccc4cn3)ncc2c1 | -5.19% | –
9 | Cc1cc(NC(=O)CN2C(=O)NC(CC(C)C)C2=O)no1 (configuration not stated) | 18.5% | –
10 | Cc1cc(C(=O)O)ccc1[N+](=O)[O-] | 38.5% | –
11 | COc1ccc(CNC(=O)C2CCN(S(=O)(=O)N3CCOCC3)CC2)cc1 | 14.1% | –
12 | CCCN(C(=O)CSc1nnc(N)s1)c1c(N)n(Cc2ccccc2)c(=O)[nH]c1=O | -9.8% | –
13 | CCCCCCCCCCCCN1[C@@H](CC(C)=O)c2cc(F)cc(F)c2S1(=O)=O | 7.87% | –
14 | COc1ccc(C(C)(C)C)cc1NC(=O)CCN1C(=O)C2CCCCC2C1=O (configuration not stated) | 2.14% | –
15 | CC(=O)N1CCCc2cc(S(=O)(=O)N3CCCC(C(=O)N4CCN(c5cccc(Cl)c5)CC4)C3)ccc21 (configuration not stated) | – | 3.16 µM (active)
16 | O=C(CC1SC(N2CCCC2)=NC1=O)Nc1ccc(C(=O)NCCc2ccc(F)cc2)cc1 (configuration not stated) | 6.88% | –

Row | SMILES | activity change, negative = inhibition | Potency
17 | Cc1ccc(C)c(NC(=O)COC(=O)Cn2c(C)csc2=O)c1 | 11.3% | –
18 | Cc1cc(C)cc(NC(=O)C(c2ccccc2)N2CCN(CC(=O)N3CCCC3)CC2)c1 (configuration not stated) | -20.3% | –
19 | O=C(Nc1cccc(-c2cccc(Cl)c2)c1)C1CCN(C2CCC2)CC1 | – | 12.6 µM (active)
20 | CC(C)(C)C(=O)Nc1ccc(C(=O)N/N=C/c2ccccc2OC(=O)c2ccc(Cl)cc2Cl)cc1 | – | 10 µM (active)
21 | O=C(NCc1ccncc1)C1CCCN(S(=O)(=O)c2ccc(Br)cc2)C1 (configuration not stated) | 1.08% | –
22 | CCCN(CC1CC1)C(=S)NC(=O)c1ccccc1Br | 11.2% | –
23 | CN(C)CCCNC(=O)/C=C/c1ccc(OCc2c(F)cccc2Cl)cc1 | – | 2.82 µM (active)
24 | CN(CC(=O)Nc1ccc(F)c(F)c1F)C(=O)Cn1cnc2c1c(=O)n(C)c(=O)n2C | 0.609% | –
25 | Nc1ncnc2c1cnn2C1CC(O)C(CO)O1 (configuration not stated) | 24.9% | –
26 | O=[N+]([O-])c1ccc(S(=O)(=O)Nc2cccc(-c3ccc(N4CCCC4)nn3)c2)cc1 | -3.97% | –
27 | O=C1NCC(c2ccccc2)(c2ccccc2)C(=O)N1 | 38.7% | –
28 | COc1ccc(-c2cc(C(F)(F)F)nc(SCCC(=O)NCc3ccco3)n2)cc1 | -54.1% | –
29 | COC(=O)Cc1ccc(Oc2ncc(C(F)(F)F)cc2Cl)cc1 | -12.6% | –
30 | CSCCC(NS(=O)(=O)c1ccc(C)cc1)C(=O)N(C)CC(=O)Nc1ccccc1Br (configuration not stated) | -5.06% | –
31 | CC(C)CCn1c(=O)c2c(nc3n2CCCN3Cc2ccccc2)n(C)c1=O | – | 11.2 µM (active)
32 | CC(=O)Nc1cccc(C(=O)Nc2nc(C)cs2)c1 | -2.74% | –
